# Hit rate of the full screen: of about 360,000 compounds, about 690 (0.19%) were called active.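 The calls were made as follows: active = fluorescence ratio to DMSO below 75%, the collection mean minus 3 SD; inconclusive = too few cells collected in the well; inactive = the rest.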 This excerpt belongs to a sample that is enriched for actives.
# Target: ATP-binding cassette sub-family B member 6 (Homo sapiens) (UniProt Q9NP58)
# Assay: ABCB6 transporter inhibitors, primary screen, K562-ABCB6 cells, flow cytometry, MLPCN library (AID 602162);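 also: signal is porphyrin accumulated inside mitochondria; 100% equals median channel fluorescence of DMSO control wells; lower ratio means ABCB6 inhibition with less porphyrin fluorescence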
# Settings: K562-ABCB6 porphyrin accumulation, 1 h, at 10 µM, stronger effect = lower value
# Chain of ATP-binding cassette sub-family B member 6 (Homo sapiens) (Q9NP58 whole entry, looked up): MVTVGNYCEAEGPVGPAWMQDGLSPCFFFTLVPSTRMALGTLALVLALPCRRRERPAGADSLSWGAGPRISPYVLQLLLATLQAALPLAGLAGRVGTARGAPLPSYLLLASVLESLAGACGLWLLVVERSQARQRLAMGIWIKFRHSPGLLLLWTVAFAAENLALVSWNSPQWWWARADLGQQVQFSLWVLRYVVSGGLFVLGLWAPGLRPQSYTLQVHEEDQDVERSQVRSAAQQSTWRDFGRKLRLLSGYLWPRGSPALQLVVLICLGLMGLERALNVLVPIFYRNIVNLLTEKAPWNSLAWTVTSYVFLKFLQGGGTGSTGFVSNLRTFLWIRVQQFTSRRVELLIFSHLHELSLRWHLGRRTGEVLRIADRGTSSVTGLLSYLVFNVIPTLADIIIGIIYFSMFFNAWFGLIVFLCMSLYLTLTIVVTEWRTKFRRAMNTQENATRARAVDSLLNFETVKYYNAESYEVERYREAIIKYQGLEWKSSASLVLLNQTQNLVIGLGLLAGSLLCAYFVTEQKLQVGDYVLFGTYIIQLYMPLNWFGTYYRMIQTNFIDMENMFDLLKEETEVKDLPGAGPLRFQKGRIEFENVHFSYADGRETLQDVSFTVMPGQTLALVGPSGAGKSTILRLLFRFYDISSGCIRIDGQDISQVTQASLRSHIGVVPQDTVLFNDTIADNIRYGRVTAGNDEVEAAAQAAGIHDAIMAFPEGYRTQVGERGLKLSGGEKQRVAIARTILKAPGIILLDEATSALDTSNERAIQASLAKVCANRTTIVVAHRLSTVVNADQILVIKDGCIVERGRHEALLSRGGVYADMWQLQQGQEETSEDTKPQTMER
row,SMILES,fluorescence ratio to DMSO
1,CC1(C(=O)NS(=O)(=O)c2ccc3ccccc3c2)CCN1C(=O)C1(c2ccc(Cl)cc2)CCC1 (stereo unspecified),102% (inactive)
2,Cn1ccnc1SCC(=O)Nc1ccc2c(c1)OCCO2,101% (inactive)
3,Cc1cc(C)c(C(=O)CSc2nc(C)cc(=O)[nH]2)c(C)c1,101% (inactive)
4,CCn1c(SCC(=O)Nc2ccc3c(c2)OCCO3)nnc1C(C)C,88% (inactive)
5,CN(C(=O)c1ccccc1)c1nccnc1C#N,98% (inactive)
6,CC(C)C[C@H](NC(=O)[C@@H]1O[C@H]1C(=O)O)C(=O)NCCCCN=C(N)N,94% (inactive)
7,CS(=O)(=O)N1CCC(C(=O)N2CCN(c3ccccc3)CC2)CC1,108% (inactive)
8,C=CCn1c(SCC(=O)NC(=O)Cc2ccccc2)nc2ccccc2c1=O,99% (inactive)
9,COc1ccc(S(=O)(=O)N2CCOCC2)cc1NC(=O)CSc1ncnc2ccccc12,92% (inactive)
10,CCCn1c(O)c(CN2CCCC(C)C2)c(C)c(C#N)c1=O (stereo unspecified),96% (inactive)
11,COc1ccc(/C=C(\NC(=O)c2ccc(OCC(C)C)cc2)C(=O)OCc2ccco2)cc1,100% (inactive)
12,COc1cc([N+](=O)[O-])ccc1NC(=S)N1CCN(c2ccccn2)CC1,98% (inactive)
13,OCCC1CN(Cc2ccc(Oc3ncccn3)cc2)CCN1CCc1ccccc1 (stereo unspecified),101% (inactive)
14,CCOC1=C2[C@H]([C@H]3C(=O)N(c4ccccc4)C(=O)[C@H]3C1)[C@@H](c1ccccc1)N(S(=O)(=O)c1ccc(C)cc1)[C@H]2c1ccccc1,104% (inactive)
15,Cc1ccccc1Cn1c(C)c(C(=O)NCc2cccc(C(F)(F)F)c2)sc1=O,98% (inactive)
16,CCn1ccnc1CNC(=O)CC1C(=O)NCCN1Cc1ccc(F)cc1Cl (stereo unspecified),92% (inactive)
17,COc1ccc(NC(=O)/C(Cl)=C(/Cl)S(=O)Cc2ccc(C)cc2)cn1 (stereo unspecified),19% (active)
18,Cn1ncc2c(Nc3cccc4ccccc34)ncnc21,85% (inactive)
19,CCOC(=O)CSc1nc(N2CCOCC2)c2c(c1C#N)CC(C(C)C)OC2 (stereo unspecified),97% (inactive)
20,Cc1ccc(SCC(=O)Nc2ncc(C)s2)cc1,71% (active)
21,Cc1ccccc1OC(=O)Cn1c(C(F)(F)F)nc2ccccc21,93% (inactive)

row,SMILES,fluorescence ratio to DMSO
1,Cc1cccc(C(=O)NCc2nnc(SC(C)C(=O)Nc3nnc(C)s3)n2C)c1 (stereo unspecified),101% (inactive)
2,COC(=O)c1cc(NC(=O)CN2CCC(C(N)=O)(N3CCCCC3)CC2)cc(C(=O)OC)c1,104% (inactive)
3,CC(=O)c1cccc(NC(=O)CN2C(=O)c3cccnc3Oc3ccc(Cl)cc32)c1,114% (inactive)
4,C/C(CCc1ccccc1)=N\NC(=O)c1ccc(CN2CCOCC2)cc1,97% (inactive)
5,COC(=O)CNC(=O)c1cc(-c2ccncc2)nc2ccccc12,70% (active)
6,Cc1cccc(NS(=O)(=O)c2ccc(C)c(C(=O)NCc3cccnc3)c2)c1,98% (inactive)
7,Cc1cnc(NC(=O)Cn2cnc3c2c(=O)n(C)c(=O)n3C)s1,101% (inactive)
8,CCOC(=O)C1CSC(CC(=O)Nc2ccc(OCC)cc2)C(=O)N1 (stereo unspecified),95% (inactive)
9,C=CCN1CC(C)/C(=N\O)CC1C (stereo unspecified),88% (inactive)
10,COC(=O)c1ccc(CN2C(=O)C(Cc3ccccc3)ON=C2c2ncccc2C)o1 (stereo unspecified),94% (inactive)
11,COc1ccccc1N1CCN(C(=O)c2cc(=O)c3cc(C)cc(C)c3o2)CC1,101% (inactive)
12,COc1ccccc1C(=O)Nn1cnnc1,100% (inactive)
13,Cc1nn(-c2ccccc2)c2[nH]c(C(F)(F)F)cc(=O)c12,87% (inactive)
14,CC1(C)Cc2c(C#N)c(SCc3nc4ccccc4[nH]3)nc(N3CCOCC3)c2CO1,74% (active)
15,C[C@]12CCC(=O)C=C1C=CC1C2CC[C@@]2(C)C1CC[C@@]21CCC(=O)O1 (stereo partly specified),98% (inactive)
16,Cc1ccc(S(=O)(=O)N2C[C@@H]3CCCC[C@@H]3[C@@H](C)[C@H]2c2cn(Cc3ccccc3)c3ccc(F)cc23)cc1,97% (inactive)
17,CCCCc1nc2ccc(F)cc2cc1C,95% (inactive)
18,CCC(c1nnnn1-c1ccc2c(c1)OCCO2)N1CCN(c2ccc(C(F)(F)F)cn2)CC1 (stereo unspecified),99% (inactive)
19,O=C(CN1C(=O)NC2(CCCC2)C1=O)Nc1ccc(F)c(F)c1F,104% (inactive)
20,CS(=O)(=O)N(CC(=O)N1CCN(c2ccc(F)cc2)CC1)C1CCCCC1,94% (inactive)
21,Cc1cnc(C(=O)OCc2c(C)cc(C(C)(C)C)cc2C)cn1,104% (inactive)

row,SMILES,fluorescence ratio to DMSO
1,Cc1cc(C(=O)CSc2nc(N)cc(=O)[nH]2)c(C)n1CCc1ccc(Cl)cc1,95% (inactive)
2,COc1cccc(N(CC(=O)NCCSc2ccccn2)S(C)(=O)=O)c1,99% (inactive)
3,Cc1ccc(CNC(=O)c2ccc(CS(=O)Cc3cccc(Cl)c3)o2)cc1 (stereo unspecified),102% (inactive)
4,C=C1CCN([C@H](C(=O)NCc2cc(OC)c(OC)c(OC)c2)C(C)C)S(=O)(=O)c2ccccc21,97% (inactive)
5,CCS(=O)(=O)N1CCC(N2CCN(c3ccccc3)CC2)CC1,70% (active)
6,COc1ccccc1NC(=O)c1ccc(N2CC3CC(C2)c2cccc(=O)n2C3)c(NC(=O)c2cccnc2)c1 (stereo unspecified),100% (inactive)
7,COc1ccc(-c2cnc(SCCNC(=O)c3ccc4c(c3)OCO4)[nH]2)cc1,98% (inactive)
8,CCC(C)NC(=O)CN(C1CCCCC1)S(C)(=O)=O (stereo unspecified),98% (inactive)
9,CCOc1ccc(CCNC(=O)COC(=O)c2ccc(C)c(S(=O)(=O)N3CCOCC3)c2)cc1OCC,101% (inactive)
10,O=C(c1cnn2ccccc12)N1CCc2ccccc21,103% (inactive)
11,Cc1cccc(NC(=O)c2ccc(OCC(=O)NCc3ccccc3)cc2)c1C,97% (inactive)
12,CC(C)(C)Cc1c(C2CCCCC2)nc2ccc(Br)cn12,101% (inactive)
13,CCOc1ccc(NC(=O)CC2NCCNC2=O)cc1 (stereo unspecified),73% (active)
14,CCOC(=O)C1=C(C)NC2=C(C(=O)CC(C)(C)C2)C1c1ccsc1 (stereo unspecified),100% (inactive)
15,CC1(C)O[C@H]2CC(=O)OCC23[C@H]2CC[C@@]4(C)[C@H](c5ccoc5)OC(=O)[C@H]5O[C@]54[C@]2(C)C(=O)C[C@@H]13 (stereo partly specified),100% (inactive)
16,O=C(Nn1cnc2ccccc2c1=O)c1ccc(F)cc1Cl,26% (active)
17,Cc1ccccc1OCC(=O)Nc1nnc(S(=O)(=O)N2CCCC2)s1,56% (active)
18,Cc1ccc(SCCC(=O)NCc2ccccn2)cc1,98% (inactive)
19,CCOc1ccc2[nH]c3nc(SCC(=O)NC4CCCC4)nnc3c2c1,96% (inactive)
